Test results as given in paper PMC7862700, “An all-to-all approach to the identification of sequence-specific readers for epigenetic DNA modifications on cytosine”.

What was measured:
Experiment in all cases: DAPPL (digital affinity profiling via proximity ligation, sequencing); 10 mM Tris-HCl pH 7.5, 50 mM NaCl, 1 mM DTT, 4% glycerol, room temperature, 30 min; GST-TFs on glutathione beads, 16-mer random dsDNA library, 0.1% formaldehyde crosslink after washing; high values mean tight binding
FLI1 = target: T1, FLI1 (Homo sapiens, UniProt Q01543 1-452); conditions: protein: recombinant; tags: N-terminal GST; dsDNA, one strand shown
T1 sequence: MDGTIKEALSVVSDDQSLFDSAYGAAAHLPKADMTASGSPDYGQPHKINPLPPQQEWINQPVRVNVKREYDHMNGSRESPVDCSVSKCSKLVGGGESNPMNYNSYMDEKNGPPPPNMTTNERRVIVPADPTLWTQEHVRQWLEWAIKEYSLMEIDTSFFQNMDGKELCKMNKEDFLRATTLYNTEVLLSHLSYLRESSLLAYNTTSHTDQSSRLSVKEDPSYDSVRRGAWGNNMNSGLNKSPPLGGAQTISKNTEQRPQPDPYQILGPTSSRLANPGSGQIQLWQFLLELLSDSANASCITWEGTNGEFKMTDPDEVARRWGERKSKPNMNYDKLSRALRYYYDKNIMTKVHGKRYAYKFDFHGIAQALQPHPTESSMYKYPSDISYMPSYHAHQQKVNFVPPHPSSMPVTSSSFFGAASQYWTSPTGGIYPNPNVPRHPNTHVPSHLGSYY
Outline: (§1)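 Human transcription factors fused to GST were expressed in yeast, captured on glutathione beads, given DNA barcodes and pooled with a GST-only negative control. Pools were incubated with 200 nmole of a 16-mer random double-stranded DNA library in Tris/NaCl/DTT/glycerol buffer at room temperature for 30 min. They were then washed, crosslinked with 0.1% formaldehyde, proximity-ligated (BsaI/T4 ligase, 1 h, 37 °C), PCR-amplified and sequenced on an Illumina NextSeq500. Binding signal is each 6-mer's read frequency for a factor divided by its frequency for the GST control.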

ELK1 = target: T2, ELK1 (Homo sapiens, UniProt P19419 1-428); conditions: protein: recombinant; tags: N-terminal GST; dsDNA, one strand shown
T2 sequence: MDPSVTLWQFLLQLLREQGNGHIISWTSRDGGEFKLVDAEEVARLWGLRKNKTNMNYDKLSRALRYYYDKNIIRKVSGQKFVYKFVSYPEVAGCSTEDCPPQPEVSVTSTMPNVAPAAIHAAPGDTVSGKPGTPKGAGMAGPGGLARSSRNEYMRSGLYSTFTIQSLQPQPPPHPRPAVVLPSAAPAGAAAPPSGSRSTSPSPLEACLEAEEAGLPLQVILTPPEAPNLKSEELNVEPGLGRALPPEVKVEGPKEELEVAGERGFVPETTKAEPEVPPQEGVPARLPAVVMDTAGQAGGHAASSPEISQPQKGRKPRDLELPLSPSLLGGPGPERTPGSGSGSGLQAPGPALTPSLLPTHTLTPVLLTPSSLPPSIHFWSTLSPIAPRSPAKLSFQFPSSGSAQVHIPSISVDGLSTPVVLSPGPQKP
Outline: as §1

GABPA = target: T3, GABPA (Homo sapiens, UniProt Q06546 1-454); conditions: protein: recombinant; tags: N-terminal GST; dsDNA, one strand shown
T3 sequence: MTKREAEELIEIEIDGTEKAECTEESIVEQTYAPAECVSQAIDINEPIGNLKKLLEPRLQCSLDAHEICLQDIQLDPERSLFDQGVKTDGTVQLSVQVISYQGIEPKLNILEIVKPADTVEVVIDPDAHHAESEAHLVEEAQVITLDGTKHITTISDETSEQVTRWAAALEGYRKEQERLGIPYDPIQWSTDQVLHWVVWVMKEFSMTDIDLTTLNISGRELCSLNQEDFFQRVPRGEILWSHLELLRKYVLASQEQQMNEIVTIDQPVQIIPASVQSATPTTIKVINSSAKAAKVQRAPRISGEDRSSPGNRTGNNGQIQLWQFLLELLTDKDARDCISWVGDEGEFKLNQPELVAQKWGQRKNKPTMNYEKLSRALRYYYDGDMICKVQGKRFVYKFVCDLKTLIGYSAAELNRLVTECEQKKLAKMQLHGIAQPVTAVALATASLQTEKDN
Outline: as §1

ERG = target: T4, ERG (Homo sapiens, UniProt P11308 1-479); conditions: protein: recombinant; tags: N-terminal GST; dsDNA, one strand shown
T4 sequence: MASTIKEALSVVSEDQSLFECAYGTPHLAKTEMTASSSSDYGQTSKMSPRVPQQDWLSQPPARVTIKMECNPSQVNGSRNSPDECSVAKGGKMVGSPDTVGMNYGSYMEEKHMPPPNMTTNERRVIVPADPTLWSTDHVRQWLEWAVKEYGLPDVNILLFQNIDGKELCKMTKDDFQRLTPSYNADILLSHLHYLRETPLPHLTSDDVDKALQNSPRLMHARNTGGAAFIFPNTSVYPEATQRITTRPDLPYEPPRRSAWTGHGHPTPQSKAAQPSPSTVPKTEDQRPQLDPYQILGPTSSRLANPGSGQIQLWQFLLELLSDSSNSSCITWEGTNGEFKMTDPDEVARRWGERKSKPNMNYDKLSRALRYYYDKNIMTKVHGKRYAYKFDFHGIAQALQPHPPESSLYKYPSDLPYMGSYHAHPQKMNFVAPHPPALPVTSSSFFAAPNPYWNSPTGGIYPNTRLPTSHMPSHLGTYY
Outline: as §1

ELF1 = ELF1 (Homo sapiens, UniProt P32519 1-619); conditions: protein: recombinant; tags: N-terminal GST; dsDNA, one strand shown
ELF1, sequence (P32519 whole entry): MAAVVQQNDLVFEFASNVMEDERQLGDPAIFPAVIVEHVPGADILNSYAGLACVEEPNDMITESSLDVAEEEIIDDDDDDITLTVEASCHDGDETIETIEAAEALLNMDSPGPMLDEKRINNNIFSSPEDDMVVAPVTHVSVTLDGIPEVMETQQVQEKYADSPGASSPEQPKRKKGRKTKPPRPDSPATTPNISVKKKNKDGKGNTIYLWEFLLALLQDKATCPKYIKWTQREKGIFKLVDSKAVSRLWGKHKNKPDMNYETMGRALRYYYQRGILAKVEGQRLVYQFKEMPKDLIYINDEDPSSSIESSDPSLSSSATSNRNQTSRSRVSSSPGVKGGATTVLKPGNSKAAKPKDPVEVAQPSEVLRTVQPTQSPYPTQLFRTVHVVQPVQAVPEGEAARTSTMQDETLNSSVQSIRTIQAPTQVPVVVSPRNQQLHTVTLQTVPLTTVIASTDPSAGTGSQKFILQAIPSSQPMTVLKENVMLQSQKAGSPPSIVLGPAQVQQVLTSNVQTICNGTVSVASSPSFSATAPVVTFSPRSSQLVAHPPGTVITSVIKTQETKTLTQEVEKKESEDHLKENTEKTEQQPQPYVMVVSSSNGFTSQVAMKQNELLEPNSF
Outline: as §1

EHF = target: T5, EHF (Homo sapiens, UniProt Q9NZC4 1-300); conditions: protein: recombinant; tags: N-terminal GST; dsDNA, one strand shown
T5 sequence: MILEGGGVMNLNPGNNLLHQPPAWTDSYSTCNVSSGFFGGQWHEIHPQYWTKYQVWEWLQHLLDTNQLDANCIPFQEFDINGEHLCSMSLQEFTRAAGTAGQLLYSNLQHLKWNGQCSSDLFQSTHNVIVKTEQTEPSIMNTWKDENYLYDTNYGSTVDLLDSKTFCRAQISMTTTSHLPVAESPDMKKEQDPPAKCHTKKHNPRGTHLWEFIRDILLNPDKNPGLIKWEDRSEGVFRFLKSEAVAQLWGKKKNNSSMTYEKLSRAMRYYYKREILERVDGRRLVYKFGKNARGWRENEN
Outline: as §1

SPI1 = SPI1 (Homo sapiens, UniProt P17947 1-270); conditions: protein: recombinant; tags: N-terminal GST; dsDNA, one strand shown
Outline: as §1

SPIB = SPIB (Homo sapiens, UniProt Q01892 1-262); conditions: protein: recombinant; tags: N-terminal GST; dsDNA, one strand shown
SPIB, sequence (Q01892 whole entry): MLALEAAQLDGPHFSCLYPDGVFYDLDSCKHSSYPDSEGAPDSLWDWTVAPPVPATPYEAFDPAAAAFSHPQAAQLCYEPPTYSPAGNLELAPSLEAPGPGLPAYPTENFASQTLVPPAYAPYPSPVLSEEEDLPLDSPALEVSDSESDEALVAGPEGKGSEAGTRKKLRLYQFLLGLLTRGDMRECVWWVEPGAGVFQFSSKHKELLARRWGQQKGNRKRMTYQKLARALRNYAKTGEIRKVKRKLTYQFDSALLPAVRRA
Outline: as §1

ELK3 = target: T6, ELK3 (Homo sapiens, UniProt P41970 1-407); conditions: protein: recombinant; tags: N-terminal GST; dsDNA, one strand shown
T6 sequence: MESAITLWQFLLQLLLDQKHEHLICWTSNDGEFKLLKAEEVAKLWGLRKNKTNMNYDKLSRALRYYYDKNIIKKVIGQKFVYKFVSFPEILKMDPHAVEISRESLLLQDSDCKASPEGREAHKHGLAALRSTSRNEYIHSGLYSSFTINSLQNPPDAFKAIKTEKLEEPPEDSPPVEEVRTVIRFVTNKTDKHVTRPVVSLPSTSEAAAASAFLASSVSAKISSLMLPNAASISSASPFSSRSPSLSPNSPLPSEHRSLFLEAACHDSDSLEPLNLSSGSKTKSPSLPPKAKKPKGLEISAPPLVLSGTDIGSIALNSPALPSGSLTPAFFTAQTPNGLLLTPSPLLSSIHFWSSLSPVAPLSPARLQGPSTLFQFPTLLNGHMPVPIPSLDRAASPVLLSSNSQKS
Outline: as §1

FEV = target: T7, FEV (Homo sapiens, UniProt Q99581 1-238); conditions: protein: recombinant; tags: N-terminal GST; dsDNA, one strand shown
T7 sequence: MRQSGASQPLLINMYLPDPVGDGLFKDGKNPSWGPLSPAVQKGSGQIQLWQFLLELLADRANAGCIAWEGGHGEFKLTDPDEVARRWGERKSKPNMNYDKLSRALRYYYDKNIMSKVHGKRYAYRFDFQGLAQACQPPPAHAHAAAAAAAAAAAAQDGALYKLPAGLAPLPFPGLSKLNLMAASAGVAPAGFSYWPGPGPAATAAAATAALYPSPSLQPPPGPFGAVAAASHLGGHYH
Outline: as §1

ETV5 = ETV5 (Homo sapiens, UniProt P41161 1-510); conditions: protein: recombinant; tags: N-terminal GST; dsDNA, one strand shown
ETV5, sequence (P41161 whole entry): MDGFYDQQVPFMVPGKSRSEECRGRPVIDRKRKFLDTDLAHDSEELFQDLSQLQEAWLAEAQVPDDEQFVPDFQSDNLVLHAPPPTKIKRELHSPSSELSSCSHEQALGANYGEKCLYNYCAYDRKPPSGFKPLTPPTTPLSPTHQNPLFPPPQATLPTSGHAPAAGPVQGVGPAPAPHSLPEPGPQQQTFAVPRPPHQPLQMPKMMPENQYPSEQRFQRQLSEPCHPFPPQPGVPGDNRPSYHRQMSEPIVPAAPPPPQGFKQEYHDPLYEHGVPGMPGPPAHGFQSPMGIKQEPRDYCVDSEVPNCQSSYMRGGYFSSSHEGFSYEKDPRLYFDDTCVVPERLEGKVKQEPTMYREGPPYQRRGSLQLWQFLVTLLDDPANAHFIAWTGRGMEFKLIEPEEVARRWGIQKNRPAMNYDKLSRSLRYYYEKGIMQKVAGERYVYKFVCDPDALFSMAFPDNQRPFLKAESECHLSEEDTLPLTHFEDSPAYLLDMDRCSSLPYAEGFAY
Outline: as §1

HSF1 = HSF1 (Homo sapiens, UniProt Q00613 1-529); conditions: protein: recombinant; tags: N-terminal GST; chain copies: 3; dsDNA, one strand shown
HSF1, sequence (Q00613 whole entry): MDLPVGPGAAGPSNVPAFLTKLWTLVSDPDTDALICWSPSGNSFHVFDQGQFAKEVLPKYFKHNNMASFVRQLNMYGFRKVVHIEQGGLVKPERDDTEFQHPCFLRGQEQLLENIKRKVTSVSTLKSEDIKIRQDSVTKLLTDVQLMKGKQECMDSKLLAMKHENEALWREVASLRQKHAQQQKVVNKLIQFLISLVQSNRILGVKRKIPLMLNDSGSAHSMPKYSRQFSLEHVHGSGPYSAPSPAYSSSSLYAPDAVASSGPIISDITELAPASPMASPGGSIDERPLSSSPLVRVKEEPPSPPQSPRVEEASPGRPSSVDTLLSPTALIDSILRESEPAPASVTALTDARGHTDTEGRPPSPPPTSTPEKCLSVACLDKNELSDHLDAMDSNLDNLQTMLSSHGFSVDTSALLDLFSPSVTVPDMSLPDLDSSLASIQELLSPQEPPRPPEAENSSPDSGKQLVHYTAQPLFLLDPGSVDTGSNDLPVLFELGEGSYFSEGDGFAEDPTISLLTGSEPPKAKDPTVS
Outline: as §1

SPIC = target: T8, SPIC (Homo sapiens, UniProt Q8N5J4 1-248); conditions: protein: recombinant; tags: N-terminal GST; dsDNA, one strand shown
T8 sequence: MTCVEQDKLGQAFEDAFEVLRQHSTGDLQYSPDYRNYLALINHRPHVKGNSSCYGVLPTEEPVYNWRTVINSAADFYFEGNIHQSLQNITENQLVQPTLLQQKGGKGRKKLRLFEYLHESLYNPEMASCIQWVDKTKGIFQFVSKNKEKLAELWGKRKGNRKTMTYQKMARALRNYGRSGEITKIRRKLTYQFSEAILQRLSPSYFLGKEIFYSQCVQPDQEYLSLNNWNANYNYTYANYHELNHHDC
Outline: as §1

ELF4 = ELF4 (Homo sapiens, UniProt Q99607 1-663); conditions: protein: recombinant; tags: N-terminal GST; dsDNA, one strand shown
ELF4, sequence (Q99607 whole entry): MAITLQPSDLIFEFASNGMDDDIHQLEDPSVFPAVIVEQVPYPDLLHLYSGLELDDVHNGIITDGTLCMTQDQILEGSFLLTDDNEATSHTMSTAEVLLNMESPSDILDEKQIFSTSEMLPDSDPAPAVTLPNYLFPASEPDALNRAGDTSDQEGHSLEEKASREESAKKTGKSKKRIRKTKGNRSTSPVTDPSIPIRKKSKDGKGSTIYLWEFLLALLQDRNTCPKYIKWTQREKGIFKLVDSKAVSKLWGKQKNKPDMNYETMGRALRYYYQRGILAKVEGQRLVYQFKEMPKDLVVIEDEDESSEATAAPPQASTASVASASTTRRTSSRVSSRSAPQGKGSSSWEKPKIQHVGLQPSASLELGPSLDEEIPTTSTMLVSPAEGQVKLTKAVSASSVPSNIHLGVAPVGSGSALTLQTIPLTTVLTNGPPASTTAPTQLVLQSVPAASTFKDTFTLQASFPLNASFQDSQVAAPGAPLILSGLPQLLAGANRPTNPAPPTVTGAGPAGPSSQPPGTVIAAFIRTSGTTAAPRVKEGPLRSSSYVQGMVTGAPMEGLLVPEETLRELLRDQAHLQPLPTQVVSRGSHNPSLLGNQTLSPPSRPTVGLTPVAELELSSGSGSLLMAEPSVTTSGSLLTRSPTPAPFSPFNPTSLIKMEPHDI
Outline: as §1

ELK4 = target: T9, ELK4 (Homo sapiens, UniProt P28324-2 1-405); conditions: protein: recombinant; tags: N-terminal GST; dsDNA, one strand shown
T9 sequence: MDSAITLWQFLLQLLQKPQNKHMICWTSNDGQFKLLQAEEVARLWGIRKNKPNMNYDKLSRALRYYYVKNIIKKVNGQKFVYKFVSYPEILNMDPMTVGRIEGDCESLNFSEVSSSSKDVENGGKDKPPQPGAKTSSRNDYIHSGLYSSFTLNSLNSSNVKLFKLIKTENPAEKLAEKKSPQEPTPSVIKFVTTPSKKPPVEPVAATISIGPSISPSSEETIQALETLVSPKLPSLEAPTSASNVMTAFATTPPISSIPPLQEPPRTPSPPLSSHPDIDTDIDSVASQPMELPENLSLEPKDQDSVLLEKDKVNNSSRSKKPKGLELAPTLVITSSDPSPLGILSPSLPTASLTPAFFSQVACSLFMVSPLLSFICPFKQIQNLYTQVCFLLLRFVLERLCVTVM
Outline: as §1

ETV2 = target: T10, ETV2 (Homo sapiens, UniProt O00321 1-342); conditions: protein: recombinant; tags: N-terminal GST; dsDNA, one strand shown
T10 sequence: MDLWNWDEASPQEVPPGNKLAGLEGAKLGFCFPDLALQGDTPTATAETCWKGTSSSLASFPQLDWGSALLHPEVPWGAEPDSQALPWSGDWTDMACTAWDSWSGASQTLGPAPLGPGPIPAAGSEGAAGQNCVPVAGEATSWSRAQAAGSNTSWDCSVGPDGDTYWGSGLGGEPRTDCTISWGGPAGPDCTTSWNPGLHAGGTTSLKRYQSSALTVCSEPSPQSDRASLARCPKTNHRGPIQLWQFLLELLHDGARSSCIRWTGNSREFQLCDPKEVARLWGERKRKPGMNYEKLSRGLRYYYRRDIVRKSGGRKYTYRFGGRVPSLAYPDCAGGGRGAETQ
Outline: as §1

ELF3 = target: T11, ELF3 (Homo sapiens, UniProt P78545 1-371); conditions: protein: recombinant; tags: N-terminal GST; dsDNA, one strand shown
T11 sequence: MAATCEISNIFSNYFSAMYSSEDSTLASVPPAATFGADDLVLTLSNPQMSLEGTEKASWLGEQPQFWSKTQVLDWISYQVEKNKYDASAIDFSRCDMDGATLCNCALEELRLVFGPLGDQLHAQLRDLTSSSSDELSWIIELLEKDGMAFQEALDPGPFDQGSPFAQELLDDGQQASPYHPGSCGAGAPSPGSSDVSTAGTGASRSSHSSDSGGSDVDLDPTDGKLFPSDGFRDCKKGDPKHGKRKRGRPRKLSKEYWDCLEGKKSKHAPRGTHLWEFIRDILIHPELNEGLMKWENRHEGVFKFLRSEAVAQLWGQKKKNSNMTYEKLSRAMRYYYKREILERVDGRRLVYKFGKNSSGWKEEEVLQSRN
Outline: as §1

CRX = CRX (Homo sapiens, UniProt O43186 1-299); conditions: protein: recombinant; tags: N-terminal GST; dsDNA, one strand shown
CRX, sequence (O43186 whole entry): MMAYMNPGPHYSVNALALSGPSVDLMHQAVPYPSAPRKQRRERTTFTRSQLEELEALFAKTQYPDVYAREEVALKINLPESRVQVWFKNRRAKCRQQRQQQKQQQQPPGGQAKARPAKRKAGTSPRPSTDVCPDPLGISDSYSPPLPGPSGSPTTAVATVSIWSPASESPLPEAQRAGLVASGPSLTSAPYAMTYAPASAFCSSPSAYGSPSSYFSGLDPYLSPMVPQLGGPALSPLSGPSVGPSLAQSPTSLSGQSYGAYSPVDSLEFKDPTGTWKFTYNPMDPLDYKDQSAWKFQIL
Outline: as §1

ETV1 = ETV1 (Homo sapiens, UniProt P50549 1-477); conditions: protein: recombinant; tags: N-terminal GST; dsDNA, one strand shown
ETV1, sequence (P50549 whole entry): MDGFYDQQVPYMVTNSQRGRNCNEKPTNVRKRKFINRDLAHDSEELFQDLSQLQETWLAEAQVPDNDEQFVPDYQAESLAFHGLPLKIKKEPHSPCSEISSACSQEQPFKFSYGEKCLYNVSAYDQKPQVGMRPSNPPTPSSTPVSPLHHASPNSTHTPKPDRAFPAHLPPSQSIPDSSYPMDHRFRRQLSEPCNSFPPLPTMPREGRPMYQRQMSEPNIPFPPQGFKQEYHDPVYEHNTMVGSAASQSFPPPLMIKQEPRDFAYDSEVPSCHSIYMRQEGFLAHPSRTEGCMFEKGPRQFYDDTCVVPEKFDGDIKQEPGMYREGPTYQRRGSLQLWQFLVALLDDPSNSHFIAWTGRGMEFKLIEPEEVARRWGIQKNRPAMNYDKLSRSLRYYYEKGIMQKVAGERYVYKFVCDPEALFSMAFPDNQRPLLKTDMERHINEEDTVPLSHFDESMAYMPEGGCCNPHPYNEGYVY
Outline: as §1

GCTTCG
binding signal (FLI1): 1.3 fold enrichment (6-mer frequency, TF over GST control)
binding signal (ELK1): 1.46 fold enrichment (6-mer frequency, TF over GST control)
binding signal (GABPA): 1.35 fold enrichment (6-mer frequency, TF over GST control)
binding signal (ERG): 1.36 fold enrichment (6-mer frequency, TF over GST control)
binding signal (ELF1): 1.32 fold enrichment (6-mer frequency, TF over GST control)
binding signal (EHF): 1.26 fold enrichment (6-mer frequency, TF over GST control)
binding signal (SPI1): 1.26 fold enrichment (6-mer frequency, TF over GST control)
binding signal (SPIB): 1.3 fold enrichment (6-mer frequency, TF over GST control)
binding signal (ELK3): 1.4 fold enrichment (6-mer frequency, TF over GST control)
binding signal (FEV): 1.26 fold enrichment (6-mer frequency, TF over GST control)
binding signal (ETV5): 1.29 fold enrichment (6-mer frequency, TF over GST control)
binding signal (HSF1): 1.6 fold enrichment (6-mer frequency, TF over GST control)
binding signal (SPIC): 1.17 fold enrichment (6-mer frequency, TF over GST control)
binding signal (ELF4): 1.26 fold enrichment (6-mer frequency, TF over GST control)
binding signal (ELK4): 1.38 fold enrichment (6-mer frequency, TF over GST control)
binding signal (ETV2): 1.33 fold enrichment (6-mer frequency, TF over GST control)
binding signal (ELF3): 1.47 fold enrichment (6-mer frequency, TF over GST control)
binding signal (CRX): 1.25 fold enrichment (6-mer frequency, TF over GST control)
binding signal (ETV1): 1.29 fold enrichment (6-mer frequency, TF over GST control)
